The text below walks through data of PubChem BioAssay.

A short description of assay [1]: compounds binding Alexa647 anti-His antibody – biochemical, small-molecule microarray, 635 nm fluorescence, artefact control for SMM control protein annotation, primary screen (AID 1128).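 Note: score merges feature fluorescence with signal-to-noise for each printed compound spot.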 Conditions: higher = more signal.
Assay [2] has as its system Human papillomavirus type 1a E7 protein (residues 1-88). In words: HPV1a E7 small-molecule binders, primary screen, biochemical, small-molecule microarray, residues 1-88, 635 nm (AID 1129). Conditions: small-molecule microarray binding, fluorescence 635 nm; higher = more signal.
For assay [3], the target named is Focal adhesion kinase 1 (Homo sapiens) (UniProt Q05397). The assay is described as follows: PTK2 protein binding on printed compound slides – biochemical, small-molecule microarray, 635/667 nm fluorescence, BSA, DTT, primary screen (AID 1130).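 Note: composite of spot emission at 667 nm and signal to noise over triplicate slides.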 Conditions: 635 nm fluorescence, higher = more signal.
Chain of Focal adhesion kinase 1 (Homo sapiens) (Q05397 whole entry, looked up): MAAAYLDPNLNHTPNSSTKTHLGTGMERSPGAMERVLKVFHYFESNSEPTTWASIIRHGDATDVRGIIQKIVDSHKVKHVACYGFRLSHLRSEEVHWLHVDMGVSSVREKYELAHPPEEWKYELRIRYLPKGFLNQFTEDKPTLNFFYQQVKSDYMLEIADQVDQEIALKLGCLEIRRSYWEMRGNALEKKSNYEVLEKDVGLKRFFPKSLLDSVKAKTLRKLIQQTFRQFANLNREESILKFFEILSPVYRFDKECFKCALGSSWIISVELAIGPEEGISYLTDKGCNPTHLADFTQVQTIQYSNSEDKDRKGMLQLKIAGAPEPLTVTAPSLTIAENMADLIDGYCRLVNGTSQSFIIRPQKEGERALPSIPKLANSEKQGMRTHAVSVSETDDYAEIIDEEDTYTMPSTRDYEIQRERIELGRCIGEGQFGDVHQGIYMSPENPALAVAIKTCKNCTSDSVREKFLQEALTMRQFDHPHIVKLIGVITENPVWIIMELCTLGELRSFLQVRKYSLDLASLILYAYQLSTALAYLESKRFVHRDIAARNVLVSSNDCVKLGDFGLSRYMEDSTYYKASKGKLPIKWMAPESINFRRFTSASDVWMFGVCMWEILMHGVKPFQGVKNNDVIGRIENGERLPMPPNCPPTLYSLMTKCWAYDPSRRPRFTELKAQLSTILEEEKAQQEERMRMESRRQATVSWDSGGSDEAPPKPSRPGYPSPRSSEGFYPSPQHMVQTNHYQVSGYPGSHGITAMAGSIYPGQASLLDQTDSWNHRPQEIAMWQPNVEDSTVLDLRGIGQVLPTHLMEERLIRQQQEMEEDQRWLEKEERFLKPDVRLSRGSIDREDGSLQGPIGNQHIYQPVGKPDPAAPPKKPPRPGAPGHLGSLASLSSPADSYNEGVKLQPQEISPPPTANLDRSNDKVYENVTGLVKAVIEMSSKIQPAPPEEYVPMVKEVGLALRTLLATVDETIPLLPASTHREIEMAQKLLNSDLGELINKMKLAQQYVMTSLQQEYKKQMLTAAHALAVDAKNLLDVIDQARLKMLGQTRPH
Assay [4] relates to Fibrinogen (Alexa647-labelled). The assay is described as follows: Alexa647-fibrinogen binding to printed small molecules – biochemical, small-molecule microarray, 635/667 nm fluorescence, artefact control for SMM control-protein annotation, profiling panel (AID 1131).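 Note: z-score merges 667 nm fluorescence with per-spot signal-to-noise over triplicate slides.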 Conditions: fibrinogen-A647 binding fluorescence, higher = more signal.
In assay [5] the target is Follistatin (Homo sapiens) (UniProt P19883). In words: FST protein binding to printed compounds – biochemical, small-molecule microarray, 635/667 nm fluorescence, primary screen (AID 1132). The settings on record: 635 nm fluorescence, higher = more signal.
Chain of Follistatin (Homo sapiens) (P19883 whole entry, looked up): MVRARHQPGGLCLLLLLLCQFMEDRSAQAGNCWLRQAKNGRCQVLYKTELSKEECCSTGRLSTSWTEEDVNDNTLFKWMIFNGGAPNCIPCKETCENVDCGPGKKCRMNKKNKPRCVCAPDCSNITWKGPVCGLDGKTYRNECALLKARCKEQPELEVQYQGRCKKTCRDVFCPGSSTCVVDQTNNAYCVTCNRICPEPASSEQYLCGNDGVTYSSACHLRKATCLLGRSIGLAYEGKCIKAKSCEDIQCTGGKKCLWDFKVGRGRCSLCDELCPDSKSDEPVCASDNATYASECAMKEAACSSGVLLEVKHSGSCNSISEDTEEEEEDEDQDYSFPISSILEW
In assay [6] the target is Fibroblast growth factor 2 (Homo sapiens) (UniProt P09038). In words: basic fibroblast growth factor binding to printed compounds – biochemical, small-molecule microarray, 635/667 nm fluorescence, primary screen (AID 1133). Conditions: FGF2, fluorescence 635/667, higher = more signal.
Chain of Fibroblast growth factor 2 (Homo sapiens) (P09038 whole entry, looked up): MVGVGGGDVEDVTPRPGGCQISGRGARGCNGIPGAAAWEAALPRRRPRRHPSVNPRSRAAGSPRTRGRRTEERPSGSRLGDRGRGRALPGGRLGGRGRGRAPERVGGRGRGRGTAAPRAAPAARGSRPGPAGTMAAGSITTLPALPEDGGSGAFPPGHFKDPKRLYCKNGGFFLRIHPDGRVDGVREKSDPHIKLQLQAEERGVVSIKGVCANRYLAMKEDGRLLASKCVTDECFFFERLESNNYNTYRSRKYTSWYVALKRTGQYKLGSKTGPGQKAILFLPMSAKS
The nature of assay [7]: JC-1 mitochondrial potential readout, lung cancer cells – cell-based, A549, JC-1 fluorescence, basal, 24 h, 100 nL, profiling panel (AID 1138).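 Note: A549 lung adenocarcinoma cells under basal conditions with no added stimulus; test concentration not given here.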 Conditions: higher = more signal.
The test system of assay [8] is Lefty1. In words: Lefty1 protein binding to printed compounds – biochemical, small-molecule microarray, 635/667 nm fluorescence, primary screen (AID 1139). The settings on record: fluorescence 635/667, higher = more signal.
Assay [9] concerns wheat germ agglutinin (Triticum aestivum), Alexa647-labelled. The assay is described as follows: Alexa647-WGA lectin binding to printed small molecules – biochemical, small-molecule microarray, 635/667 nm fluorescence, artefact control for SMM control-protein annotation, profiling panel (AID 1140).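 Note: score merges 667 nm feature emission with signal to noise over triplicate slides.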 Conditions: WGA-A647 binding, 635 nm fluorescence, higher = more signal.
For assay [10], the target named is Luciferin 4-monooxygenase (Photinus pyralis) (UniProt P08659). In words: inhibition of purified Photinus pyralis luciferase – biochemical, luminescence, purified enzyme, 2006 set, primary screen (AID 1141).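 Note: cell-free assay with purified firefly luciferase at 100 ng per well in PBS; test concentration not given here.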 Conditions: purified firefly luciferase, SteadyGlo luminescence, 30 min; higher = more signal, called active from +8 up or from −8 down.
Chain of Luciferin 4-monooxygenase (Photinus pyralis) (P08659 whole entry, looked up): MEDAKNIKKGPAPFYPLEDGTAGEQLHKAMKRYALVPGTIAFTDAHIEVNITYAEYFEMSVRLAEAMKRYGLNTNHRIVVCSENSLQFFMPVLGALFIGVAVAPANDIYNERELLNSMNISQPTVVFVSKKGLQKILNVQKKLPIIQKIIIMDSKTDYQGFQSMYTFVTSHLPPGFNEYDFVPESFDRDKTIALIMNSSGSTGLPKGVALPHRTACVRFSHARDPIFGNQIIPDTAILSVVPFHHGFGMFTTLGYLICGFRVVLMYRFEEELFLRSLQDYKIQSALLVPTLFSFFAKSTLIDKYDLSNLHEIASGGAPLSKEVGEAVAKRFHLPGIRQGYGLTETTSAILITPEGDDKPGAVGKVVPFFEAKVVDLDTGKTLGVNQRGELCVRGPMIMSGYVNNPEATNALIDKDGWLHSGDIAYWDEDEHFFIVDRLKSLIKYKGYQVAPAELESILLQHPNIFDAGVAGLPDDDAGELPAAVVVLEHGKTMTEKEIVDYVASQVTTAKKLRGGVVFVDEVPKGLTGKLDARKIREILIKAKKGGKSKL
For assay [11], the system named is Wnt5a (protein binding on small-molecule microarray). In words: small molecules binding Wnt5a protein – biophysical, small-molecule microarray, 635/667 nm fluorescence, primary screen (AID 1142).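 Note: fluorescence read at 667 nm with signal to noise per printed feature.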 Conditions: 635 nm fluorescence, higher = more signal.
Assay [12] is described as follows: ATP-based viability of Huh7 replicon cells – cell-based, CellTiter-Glo luminescence, basal, 48 h, cytotoxicity control for HCV replication inhibitor project, primary screen (AID 1143).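 Note: Huh7 hepatoma cells carrying a hepatitis C replication reporter with no stimulus; test concentration not given here.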 The settings on record: higher = more signal, called active from +8 up or from −8 down. (In general: In antiviral work, replicon cells carry a viral genome segment that copies itself.)

Assay [13] in a line: Pseudomonas biofilm growth suppression – PAO1 strain, BacTiter-Glo luminescence, LB-PBS, primary screen (AID 1144). The settings on record: P. aeruginosa PAO1 biofilm, 12 h, higher = more signal.
Assay [14] can be described thus: basal CRE-LacZ reporter activity in PC12 – cell-based, unstimulated, primary screen (AID 1145). Conditions: no forskolin, luminescence, 4.5 h, higher = more signal, called active from +8 up or from −8 down.
Assay [15] can be described thus: forskolin-driven CRE-LacZ activity in PC12 – cell-based, CRE-LacZ reporter, forskolin-stimulated, primary screen (AID 1146).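 Note: PC12 cells with 6xCRE LacZ reporter stimulated by forskolin 10 µM; beta-galactosidase reporter signal reflecting CREB driven transcription.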 Conditions: luminescence, 4.5 h, higher = more signal, called active from +8 up or from −8 down.
In assay [16] the target is Streptavidin (Streptomyces avidinii) (UniProt P22629). In words: compounds binding control protein streptavidin – biophysical, small-molecule microarray, 635/667 nm fluorescence, artefact control for SMM compound annotation, primary screen (AID 1147).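 Note: signal reflects streptavidin binding to arrayed compounds as a control protein.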 The settings on record: higher = more signal.
Chain of Streptavidin (Streptomyces avidinii) (P22629 whole entry, looked up): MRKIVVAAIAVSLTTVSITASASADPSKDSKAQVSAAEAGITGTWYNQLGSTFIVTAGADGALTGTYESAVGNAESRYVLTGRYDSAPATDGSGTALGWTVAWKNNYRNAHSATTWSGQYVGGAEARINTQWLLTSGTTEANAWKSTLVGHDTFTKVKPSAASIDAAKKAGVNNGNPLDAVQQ
Assay [17] in a line: probe aInhba binding on compound microarray – biochemical, small-molecule microarray, 635/667 nm fluorescence, primary screen (AID 1148).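 Note: score merges 667nm spot fluorescence with signal-to-noise for antibody binding to printed compounds.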 Conditions: higher = more signal.
For assay [18], the target named is Torsin-1A (Homo sapiens) (UniProt O14656). In words: TOR1A wild-type binding on microarray – cell lysate, small-molecule microarray, lysate, 635/667 nm, primary screen (AID 1149). Conditions: COS7 hTOR1A-WT lysate, 635 nm fluorescence, higher = more signal.
Chain of Torsin-1A (Homo sapiens) (O14656 whole entry, looked up): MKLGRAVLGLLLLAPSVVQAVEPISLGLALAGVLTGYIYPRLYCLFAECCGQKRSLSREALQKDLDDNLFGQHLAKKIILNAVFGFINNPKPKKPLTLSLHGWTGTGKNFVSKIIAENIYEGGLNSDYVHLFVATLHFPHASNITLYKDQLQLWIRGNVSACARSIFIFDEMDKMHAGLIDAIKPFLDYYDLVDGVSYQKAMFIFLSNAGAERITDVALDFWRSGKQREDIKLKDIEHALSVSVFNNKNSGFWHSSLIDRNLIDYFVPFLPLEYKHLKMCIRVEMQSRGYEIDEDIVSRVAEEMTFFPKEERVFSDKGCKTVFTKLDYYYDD
Assay [19] has the same target. The assay is described as follows: torsin A mutant lysate binding on microarrays – cell lysate, small-molecule microarray, COS7 lysate, 635/667 nm fluorescence, primary screen (AID 1150).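 Note: score pools 667 nm emission and signal to noise measuring lysate protein binding.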 Conditions: COS7 hTOR1A mutant lysate, 635 nm fluorescence, higher = more signal.
The subject of assay [20] is Sonic hedgehog protein (Shh). In words: Sonic hedgehog microarray binding compounds – biochemical, small-molecule microarray, 635/667 nm fluorescence, primary screen (AID 1151).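 Note: Shh protein binding to compounds spotted on small-molecule microarray slides; score combines spot fluorescence intensity with signal-to-noise across triplicate slides.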 The settings on record: 635 nm fluorescence, higher = more signal.

Calls of active or inactive are those of the source. Unless noted, the rule behind the calls is not given here.

As to `COC(=O)C1=C(C)N(Cc2ccccc2)[C@]23O[C@](C(=O)OC)(C(=O)N2[C@@H]1c1ccccc1)C(C(=O)OC)=C3C(=O)OC`, the composite z-score in [1] worked out at 0.686; in assay [2] it was 0.653; in assay [3] it was 0.0309; in assay [4] it was 0.784; in [5], 0.732; in assay [6] it was 0.808. Moreover, the composite z-score in assay [8] was 1.09; in assay [9] it was -0.0964; in [11], 0.256; in assay [16] it was 0.252; in [17] it was 0.095; in [18], 0.199. Also, the composite z-score was 0.454 in [19] and 0.657 in [20]. The z-score in assay [7] is -0.489; in assay [10], -0.371 (inactive); in [12], -4.08 (inactive); in [13], -1.25 (inactive); in [14] it was 1.92 (inactive); in assay [15], -1.61 (inactive).

In the case of `CO[C@H]1COC(=O)[C@H](C)NC(=O)CC=C[C@@H](C)[C@H](OC)COC(=O)[C@@H](OCc2ccccc2)C=C[C@@H]1C`, the composite z-score in assay [1] was -0.435; in assay [2], -0.611; in [3], -0.329; in [4] it was 0.029; in assay [5], 1.21; in [6], 0.618. Further, the composite z-score is 0.529 in [8]; -1.25 in assay [9]; -0.0911 in assay [11]; -0.697 in [16]; -0.0791 in assay [17]; 0.57 in [18]. The composite z-score in [19] is -0.0163; in assay [20], 0.683. For the same compound, the z-score was 0.805 in [7]; -0.231 (inactive) in [10]; 0.382 (inactive) in [12]; 0.213 (inactive) in [13]; 0.971 (inactive) in assay [14]; -0.262 (inactive) in assay [15].

For `CC(=O)OC[C@H]1OC(ON=CC[C@@H]2C=C[C@H](OC(C)=O)[C@@H](COC(C)=O)O2)[C@H](OC(C)=O)[C@@H](OC(C)=O)[C@@H]1OC(C)=O` (stereo not given in full), the composite z-score is 2.8 in assay [1]; 0.268 in assay [2]; 0.282 in [3]; 0.106 in assay [4]; -0.494 in assay [5]; 0.0994 in assay [6]. In addition, the composite z-score was -0.101 in [8]; -0.223 in assay [9]; 0.066 in assay [11]; 0.559 in [16]; -0.126 in [17]; 0.37 in assay [18]. In addition, the values for the composite z-score in assay [19] and in assay [20] were 0.877 and -0.499, respectively. In addition, the z-score in assay [7] is -0.99; in assay [10], 1.11 (inactive); in assay [12], -0.697 (inactive); in [13], -0.133 (inactive); in assay [14] it was 0.327 (inactive); in [15] it was 0.915 (inactive).

`CC(C)(C)N1C(=O)[C@H]2[C@H]3[C@H](O)C=CC(=O)[C@@H]3CC[C@H]2C1=O`: the composite z-score is 0.204 in assay [1]; 0.025 in [2]; -0.258 in [3]; 0.347 in [4]; 0.39 in assay [5]; 0.255 in assay [6]. The composite z-score in [8] is 0.461; in assay [9] it was 0.0896; in [11] it was 0.307; in [16] it was 0.4; in assay [17] it was -0.128; in assay [18], 0.281. In addition, the composite z-score in assay [19] was determined as 0.252; in assay [20], 0.521. For the same compound, the z-score in assay [7] was 0.109; in assay [10], -0.753 (inactive); in [12] it was 0.536 (inactive); in [13] it was 0.0768 (inactive); in assay [14], 1.06 (inactive); in [15], -0.0003 (inactive).

With `C[n+]1ccc(-c2ccc(CO)cc2)cc1`, the composite z-score in [1] was 0.658; in assay [2], -0.676; in assay [3] it was -0.332; in assay [4] it was -0.168; in assay [5], 1.55; in assay [6], 1.35. For the same compound, the composite z-score is 1.61 in assay [8]; 1.48 in assay [9]; -0.0113 in assay [11]; 2.72 in assay [16]; -0.0209 in [17]; 0.565 in [18]. In addition, the composite z-score in [19] worked out at 1.67; in assay [20], 2.14. Further, the z-score in assay [7] was -0.666; in [10], -0.288 (inactive); in assay [12], 0.0559 (inactive); in [13], 0.466 (inactive); in assay [14], 0.919 (inactive); in [15], 0.723 (inactive).

On to `COc1ccc(O[C@H]2C=C[C@@H](c3ccccc3)O[C@@H]2CON=CC[C@@H]2C=C[C@H](OC(C)=O)[C@@H](COC(C)=O)O2)cc1`, for which the composite z-score in assay [1] was 2.11; in assay [2], -0.311; in [3], 0.178; in assay [4], 0.516; in assay [5], 0.229; in assay [6], 0.107. Also, the composite z-score is 0.257 in assay [8]; 0.807 in assay [9]; 0.0129 in assay [11]; 3.65 in [16]; -0.176 in [17]; -0.107 in assay [18]. For the same compound, the values for the composite z-score in assay [19] and in [20] were -0.26 and 0.328, respectively. Further, the z-score in assay [7] is 0.124; in assay [10] it was -0.354 (inactive); in assay [12], -1.06 (inactive); in [13], -0.705 (inactive); in assay [14], 1.15 (inactive); in assay [15], 0.222 (inactive).

With `C[C@H]1Cc2c(COc3ccccc3)nc3c(c2CO1)CN(CCOc1ccccc1)CC3`, the composite z-score was found to be 1.07 in [1]; 0.804 in assay [2]; 0.673 in assay [3]; 0.702 in assay [4]; 1.18 in assay [5]; 0.537 in assay [6]. For the same compound, the composite z-score in [8] is 1.13; in [9], 0.346; in assay [11], 0.0543; in [16], 0.426; in assay [17], -0.157; in [18], 0.53. Besides, the composite z-score turned out to be 0.217 in assay [19] and 1.21 in assay [20]. Besides, the z-score in assay [7] was 4.09; in assay [10], -1.19 (inactive); in assay [12], -0.491 (inactive); in assay [13], -1.96 (inactive); in assay [14], 3.54 (inactive); in assay [15] it was -0.632 (inactive).

Take `COc1cccc([C@H]2Oc3ccc(OC)cc3C(=NOC[C@@H](C)[C@H](OCc3ccccc3)C(C)C)[C@@H]2O)c1`: the composite z-score was 1.78 in assay [1]; 0.321 in assay [2]; 0.0885 in assay [3]; 0.069 in assay [4]; 0.232 in assay [5]; 0.0521 in assay [6]. The composite z-score in [8] is 0.709; in [9] it was 0.872; in assay [11], 0.276; in assay [16], -0.234; in assay [17] it was -0.106; in assay [18], 0.577. For the same compound, the composite z-score in [19] turned out to be 0.83; in assay [20] it was 0.115. Moreover, the z-score in assay [7] was -0.789; in [10], -0.0981 (inactive); in assay [12], -0.324 (inactive); in [13], 0.508 (inactive); in assay [14], 0.666 (inactive); in [15], 0.649 (inactive).

As for `CCOC(=O)[C@H](CC(C)C)NC(=O)CCC1CC(OC(=O)NCc2cccc3ccccc23)CC2(CCCC(COC(=O)NCc3cccc(C(F)(F)F)c3)O2)O1` (stereo not given in full), the composite z-score in assay [1] is -0.206; in [2] it was 0.492; in [3] it was -0.0868; in assay [4], 0.52; in assay [5], 0.312; in [6], 0.231. In addition, the composite z-score in assay [8] is 0.42; in assay [9] it was 0.0501; in [11] it was -0.0645; in assay [16], 0.626; in assay [17], -0.0872; in assay [18], 0.27. Besides, the composite z-score in assay [19] is 0.261; in [20] it was 0.258. Also, the z-score was 0.841 in [7]; 0.421 (inactive) in assay [10]; -0.0149 (inactive) in assay [12]; -0.658 (inactive) in [13]; 0.288 (inactive) in [14]; -0.274 (inactive) in assay [15].
